About 83,000 compounds went through this panel and 20% of them were active in at least one assay; those are over-represented in the sample as a whole.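 For each line, cells grew in 96-well plates with the test compound present at a single concentration for 48 hours.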 A number with no mark means an inactive call. Calls of active or inactive are those of the source. Rule for the calls: active = growth percent below 10; inactive = the rest.

Among the test systems are SR leukemia; RPMI-8226 leukemia; OVCAR-8 ovarian; OVCAR-5 ovarian; OVCAR-4 ovarian; SK-OV-3 ovarian; IGROV1 ovarian; OVCAR-3 ovarian; HS 578T breast; T-47D breast; BT-549 breast; MDA-MB-435 melanoma; SW-620 colon; MCF7 breast; HCT-116 colon; HCC-2998 colon; KM12 colon; NCI/ADR-RES ovarian.
Holding throughout (experiment): NCI-60 one-dose screen, 48 h (100 = growth as untreated, 0 = no growth, -100 = all killed)
Holding throughout (conditions): 10 µM unless noted

Regarding `CCCCCCCCCC[C@@H](C)[C@@H]1CC(=O)N[C@H]([C@@H](C)O)C(=O)N[C@@H](C)C(=O)N[C@H](C)C(=O)N[C@@H](CCC(N)=O)C(=O)N[C@H](Cc2ccc(O)cc2)C(=O)N[C@@H](C(C)CC)C(=O)O1` (stereo not given in full), the growth in the test on SR leukemia is 75%; in the test on RPMI-8226 leukemia, 35.1%; in the test on OVCAR-8 ovarian, 51.8%; in the test with OVCAR-5 ovarian, 92.2%; with OVCAR-4 ovarian it was 30.9%; with SK-OV-3 ovarian, 66.5%. For the same compound, the growth is 76.2% in the test on IGROV1 ovarian; 48.4% with OVCAR-3 ovarian; 89% in the test with HS 578T breast; 28% with T-47D breast; 72.1% in the test with BT-549 breast; 75.3% with MDA-MB-435 melanoma. The growth was 81.9% with SW-620 colon; 38.9% in the test with MCF7 breast; 64.6% in the test on HCT-116 colon; 68.3% in the test on HCC-2998 colon; 81.4% with KM12 colon.
Regarding `COc1cc(/C=C2\SC(=O)NC2=O)ccc1OCC(=O)Nc1ccc(C(=O)/C=C/c2cc3ccccc3nc2Cl)cc1`, the growth was 27.7% with SR leukemia; -1.87% (active) in the test on RPMI-8226 leukemia; 84% with OVCAR-8 ovarian; 109% with OVCAR-5 ovarian; 52.9% in the test with OVCAR-4 ovarian; 104% with SK-OV-3 ovarian. Further, the growth in the test with IGROV1 ovarian is 92.6%; in the test on OVCAR-3 ovarian, 104%; in the test on HS 578T breast it was 99.1%; with T-47D breast it was 66.3%; with BT-549 breast, 72.9%; in the test on MDA-MB-435 melanoma, 83.6%. The growth with SW-620 colon is 96.6%; with MCF7 breast, 20.9%; in the test on HCT-116 colon, -62% (active); in the test with HCC-2998 colon, 103%; with KM12 colon, 91.6%.
For the compound `IP(CCCSc1n(Cc2ccc3ccccc3c2)c(-c2ccccc2)c(-c2ccccc2)[n+]1Cc1ccc2ccccc2c1)(c1ccccc1)(c1ccccc1)c1ccccc1`, the growth in the test on SR leukemia is 5.94% (active); in the test with RPMI-8226 leukemia, 14.8%; in the test on OVCAR-8 ovarian it was 38.6%; with OVCAR-5 ovarian, 58.5%; in the test on OVCAR-4 ovarian it was 23.2%; in the test on SK-OV-3 ovarian it was 29.4%. In addition, the growth in the test on IGROV1 ovarian was 23.9%; in the test on OVCAR-3 ovarian, 8.3% (active); in the test with HS 578T breast it was 67.1%; in the test on NCI/ADR-RES ovarian, 94.1%; with T-47D breast, 2.62% (active); in the test on BT-549 breast it was 20%. In addition, the growth in the test with SW-620 colon is 45.7%; in the test on MCF7 breast, 9.71% (active); in the test on HCT-116 colon, 14.1%; with HCC-2998 colon, 24.3%; in the test with KM12 colon, 4.9% (active).
In the case of `C=C1C(=O)O[C@@H]2C[C@@H](C)[C@H](OC)CC(=O)[C@](C)(OC(C)=O)C[C@H](OC(=O)/C(C)=C\C)[C@@H]12`, the growth in the test with SR leukemia was 1.2% (active); in the test with RPMI-8226 leukemia, 68.3%; in the test on OVCAR-8 ovarian, 59%; in the test with OVCAR-5 ovarian, 115%; in the test on OVCAR-4 ovarian, 82.3%; with SK-OV-3 ovarian, 96.8%. The growth in the test on IGROV1 ovarian was 90.1%; in the test with OVCAR-3 ovarian, 21.4%; with HS 578T breast it was 103%; with NCI/ADR-RES ovarian, 100%; with T-47D breast, 46.9%; with BT-549 breast, 83.7%. In addition, the growth is 15.6% in the test on SW-620 colon, 56.5% in the test with MCF7 breast, 5.78% (active) in the test with HCT-116 colon and 93.7% in the test with KM12 colon.
Regarding `COc1ccc(-c2ccc3c4c(cccc24)C(=O)N(N2C(=O)c4cccc5cccc(c45)C2=O)C3=O)cc1`, the growth is 95.3% with SR leukemia; 29.4% with RPMI-8226 leukemia; 100% with OVCAR-8 ovarian; 101% in the test on OVCAR-5 ovarian; 97.5% in the test on OVCAR-4 ovarian; 100% with SK-OV-3 ovarian. For the same compound, the growth with IGROV1 ovarian is 92.4%; with HS 578T breast, 101%; in the test on NCI/ADR-RES ovarian, 98.2%; in the test with T-47D breast, 98%; in the test on BT-549 breast it was 106%; in the test with MDA-MB-435 melanoma it was 98.8%. Moreover, the growth was 96.2% with SW-620 colon, 15.6% in the test with MCF7 breast, 96.8% in the test with HCT-116 colon and 114% in the test with HCC-2998 colon.
Regarding `CNC(=O)c1cc(N2CCc3cc(NC(=O)Nc4ccc(Cl)c(Cl)c4)ccc32)ccn1`, the growth with SR leukemia was 64.4%; with RPMI-8226 leukemia, 57.1%; in the test with OVCAR-8 ovarian, 90%; with OVCAR-5 ovarian it was 96.8%; with OVCAR-4 ovarian, 86.4%; in the test on SK-OV-3 ovarian, 88.8%. Also, the growth in the test on IGROV1 ovarian is 94%; in the test on OVCAR-3 ovarian, 105%; with HS 578T breast it was 62%; in the test on NCI/ADR-RES ovarian, 93%; in the test with T-47D breast it was 63.4%; with BT-549 breast it was 77%. Further, the growth was 84.2% with MDA-MB-435 melanoma; 114% in the test with SW-620 colon; 92.7% in the test with HCT-116 colon; 98% with HCC-2998 colon; 30.4% in the test with KM12 colon.
With `Cc1ccc(-c2csc(N/N=C/c3nc4ccccc4n3C3CC3)n2)cc1`, the growth with SR leukemia is 25.1%; in the test with RPMI-8226 leukemia, 84.8%; with OVCAR-8 ovarian, 18.9%; with OVCAR-5 ovarian, 105%; in the test with OVCAR-4 ovarian, 93.1%; in the test on SK-OV-3 ovarian, 120%. In addition, the growth in the test with IGROV1 ovarian is 57.8%; in the test on HS 578T breast, 88.5%; with NCI/ADR-RES ovarian, 72.9%; with T-47D breast it was -50.9% (active); in the test with BT-549 breast, 73.1%; in the test on MDA-MB-435 melanoma it was 92.4%. The growth in the test on SW-620 colon is -72% (active); in the test on MCF7 breast, 50.2%; with HCT-116 colon, 89.3%; in the test with HCC-2998 colon, 90%.
For the compound `CCOC(=O)C1=C(C)N=C2Sc3ccccc3N2C1c1ccccc1` (stereo not given), the growth with SR leukemia was 83.8%; in the test with RPMI-8226 leukemia it was 73.4%; in the test with OVCAR-8 ovarian, 96.6%; in the test on OVCAR-5 ovarian it was 102%; in the test on OVCAR-4 ovarian it was 91.9%; in the test with SK-OV-3 ovarian, 125%. The growth with IGROV1 ovarian was 77.3%; in the test on OVCAR-3 ovarian, 98.4%; in the test on HS 578T breast it was 93.5%; in the test with NCI/ADR-RES ovarian, 82.3%; in the test on T-47D breast, 76.6%; in the test on BT-549 breast, 92.2%. In addition, the growth in the test with MDA-MB-435 melanoma was 102%; in the test with SW-620 colon, 92.2%; in the test with HCT-116 colon, 65%; in the test with HCC-2998 colon it was 97.1%; in the test on KM12 colon it was 93.9%.
Regarding `O=C1[C@H]2Cc3c([nH]c4ccccc34)[C@@H](c3ccc(Cl)cc3)N2C(=O)CN1C1CCN(Cc2c(Cl)cccc2Cl)CC1`, the growth with SR leukemia is 29.8%; in the test with RPMI-8226 leukemia, 88.4%; in the test with OVCAR-8 ovarian it was 89.2%; in the test on OVCAR-5 ovarian it was 98.1%; in the test on OVCAR-4 ovarian, 87.1%; with SK-OV-3 ovarian it was 108%. The growth is -44.1% (active) in the test on IGROV1 ovarian; 100% in the test with OVCAR-3 ovarian; 88.2% in the test on HS 578T breast; 81.5% in the test with NCI/ADR-RES ovarian; 84.8% with T-47D breast; 97.2% in the test with BT-549 breast. Further, the growth with MDA-MB-435 melanoma is 97.1%; in the test with SW-620 colon, 106%; in the test with HCT-116 colon, 87.9%; with HCC-2998 colon it was 101%; in the test with KM12 colon, 87.9%.
